# Results reported in the supplement of paper PMC3334620.
# Over roughly 33,000 sequences, “E-score (-0.5 to 0.5)” has its median near -0.016; the highest 2% begin near 0.31. The list comes from a sample in which the highest values are over-represented; it also holds similar and randomly drawn sequences.
# Molecular target: Cst6 (UniProt P40535)
# Experiment: PBM E-score (8-mer binding enrichment) (E-score (-0.5 to 0.5)); higher = stronger / more preferred TF binding
# Details: protein concentration: 200 nM; construct: GST-DNA-binding domain
# Protocol: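 Universal 'all 10-mer' protein binding microarrays (Agilent AMADID 015681) probed with GST-tagged S. cerevisiae TFs (full-length or DBD) made by in vitro transcription/translation (PURExpress), about 100-200 nM. Bound TF was detected with fluorescent anti-GST. Each ungapped 8-mer (which stands for itself and its reverse complement) is scored by the PBM enrichment score (E-score), a modified Wilcoxon-Mann-Whitney statistic from -0.5 to +0.5, computed with the Universal PBM Analysis Suite. Scale: above 0.35 generally sequence-specific binding.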
# Chain of UniProt P40535 (P40535 whole entry): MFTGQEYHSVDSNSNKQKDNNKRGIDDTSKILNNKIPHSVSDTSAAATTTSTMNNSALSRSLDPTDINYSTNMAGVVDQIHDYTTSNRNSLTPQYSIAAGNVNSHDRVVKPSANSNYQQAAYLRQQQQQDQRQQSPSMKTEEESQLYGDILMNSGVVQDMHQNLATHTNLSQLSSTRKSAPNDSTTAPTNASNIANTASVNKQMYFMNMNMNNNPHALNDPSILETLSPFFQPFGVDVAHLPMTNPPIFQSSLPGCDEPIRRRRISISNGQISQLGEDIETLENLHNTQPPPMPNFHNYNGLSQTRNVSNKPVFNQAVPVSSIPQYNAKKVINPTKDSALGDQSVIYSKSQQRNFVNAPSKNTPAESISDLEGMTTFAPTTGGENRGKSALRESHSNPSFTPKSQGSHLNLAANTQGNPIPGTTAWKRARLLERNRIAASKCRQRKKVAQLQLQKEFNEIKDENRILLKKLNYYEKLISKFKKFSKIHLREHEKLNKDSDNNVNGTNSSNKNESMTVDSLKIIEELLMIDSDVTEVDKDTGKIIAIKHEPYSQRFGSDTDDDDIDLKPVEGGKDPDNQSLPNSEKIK
row,Sequence,PBM E-score
1,ATGACGCG,0.463
2,GTGATGCA,0.383
3,AGTGTGCC,-0.088
4,CTTATGCC,0.0646
5,CGCCCACC,-0.0447
6,AGGGCACT,-0.0161
7,ACTGCAGA,-0.0111
8,ACGCCACG,0.0785
9,ATGGCGTG,0.113
10,CATACGGA,0.049
11,ACGACGCG,0.127
12,CGAACTAG,0.0382
13,AATAAATG,0.302
14,GATATTAC,0.352
15,AAGAACAG,0.0582
16,ACGCGAGG,0.0628
17,GAGTCACC,0.0602
18,ACGTACCG,0.0475
19,GTGACGAA,0.454
20,TAAATTTA,0.237
21,CATATGAC,0.366
22,CAGCCCAC,-0.191
23,CATCAAAG,0.0154
24,AATCGTCC,-0.00977
25,GGAGCTGA,-0.207

row,Sequence,PBM E-score
1,GTTATGTA,0.165
2,AGCCCCAA,-0.281
3,CAATGATA,0.268
4,TGTGGAAA,0.186
5,CCACTTCA,-0.197
6,GCATCAGA,0.159
7,AGGACAAC,0.0452
8,ATCACGTA,0.344
9,CTTATATC,0.291
10,ATATTTAA,0.355
11,CCGTCAGA,-0.0924
12,AACCTAAT,-0.0438
13,AGGGCAAT,-0.0329
14,AATCATTA,0.28
15,ATTTCACG,-0.00077
16,AAAATTAA,0.115
17,ACGCCGAC,0.0423
18,GCGCCTAC,0.136
19,CAGTGCAA,0.0823
20,ACCGTATA,-0.0183
21,ATCGGAGA,-0.197
22,CAAACCCC,-0.178
23,ACGACGAC,-0.0559
24,CTCATTAC,0.25
25,ATCATTGA,0.306

row,Sequence,PBM E-score
1,AGGAGCGG,-0.207
2,ACGACGAA,0.0916
3,GCCCACGC,-0.238
4,CGTAATGA,0.402
5,AGGCCCAC,-0.378
6,AGCTGCGA,-0.198
7,AAATGTCA,0.216
8,GAACGGCA,0.352
9,CTTATTAC,0.231
10,CAGGGCCC,-0.335
11,ACGTGCAG,0.0472
12,ATGCGTCG,0.0508
13,CTCCTCAG,-0.231
14,AGGTGCGA,-0.148
15,AGTATATG,0.111
16,ATTAAATA,0.267
17,ACTTTGAA,0.0348
18,ATGAAATC,0.314
19,CCGATAGA,-0.124
20,CTTCATAA,0.182
21,GCGTCAAA,0.151
22,ATTGAGCC,0.197
23,CATCGCCA,0.0609
24,ATGACCTA,0.346
25,GCGATGAC,0.413

row,Sequence,PBM E-score
1,ACGGTCTG,-0.189
2,ATGTAATG,0.394
3,ATCACTTA,0.194
4,AAACTGAT,0.0925
5,AAAACATG,0.114
6,ACTCACCA,0.043
7,ATGACGAC,0.431
8,AACAAATA,0.242
9,ACTGGTGA,-0.0583
10,GAGATGAC,0.239
11,ATTCTCGC,-0.17
12,GCCGTCAA,0.0714
13,GGGTCATA,-0.0664
14,CGTCATTC,0.467
15,ACATCACC,0.417
16,ATGAGCCG,0.0382
17,ACGCCGGG,-0.254
18,AGCTAAGC,-0.156
19,CACGTTAC,0.143
20,CCGTAAAC,0.0456
21,GCATGTCA,0.287
22,GTAATATA,0.354
23,CTATCGGA,-0.0998
24,AAAAGTGA,0.306
25,CGGACATC,-0.196

row,Sequence,PBM E-score
1,CGAATGAC,0.348
2,ACGTCAGT,0.472
3,GTATGTTA,0.182
4,CGCTGCAC,-0.0108
5,GTTTTATA,0.122
6,GGTACACC,-0.287
7,CGACTACC,-0.363
8,AGCCAGTG,-0.171
9,TGCACCAA,-0.0568
10,ACTGTGTA,-0.043
11,AGACCGTC,-0.127
12,ACGATGTC,0.0231
13,CGACGTCC,-0.0701
14,GGCATCAC,0.227
15,GTATTGAC,0.148
16,TCAGCTGA,0.152
17,ATGTCAAA,0.237
18,AAAAAAAA,0.317
19,AATGATCT,0.215
20,AGACAAGG,-0.181
21,AATTACGC,0.331
22,AGTAATCA,0.116
23,ACGGTGAT,0.121
24,CCTCATCC,-0.272
25,GAAATGAC,0.32

row,Sequence,PBM E-score
1,CTGAGGTA,0.0121
2,GCATTACA,0.187
3,ATTGAAAC,0.194
4,ACGTCGAG,-0.115
5,ATGAGGTA,0.312
6,CATAGAGG,-0.0937
7,CATTGACA,0.0835
8,AGTATGAG,0.0817
9,AAACGCAA,0.254
10,ATGCCTCG,0.317
11,AATGAGCG,0.139
12,CAGAGGAG,-0.0824
13,ATGACGGC,0.365
14,CAATTACC,0.138
15,ACTACGTC,0.157
16,TGACGGCA,0.371
17,ATAACGTG,0.213
18,ACGCGATG,0.122
19,GACCTTAA,-0.0362
20,ACGGGGCC,0.00152
21,TGGGGAAA,0.0662
22,CAATATGA,0.245
23,GACGTGAA,0.142
24,GACATGAC,0.275
25,CCGGTAGA,-0.132

row,Sequence,PBM E-score
1,GAACGTAA,0.277
2,CTGATGTC,0.287
3,TCAAGCGA,-0.00748
4,CCTCATCG,0.00595
5,CAGGCCAA,-0.178
6,AATATGTC,0.319
7,CCTCATTC,-0.0459
8,CAATATTC,-0.0581
9,CACCGTCC,-0.173
10,AACAATAC,0.156
11,CTGCCGTC,0.0959
12,ATGACAAG,0.134
13,CACTTACA,0.173
14,CGTACGTC,0.31
15,ATGACATC,0.478
16,CCGGGTTA,-0.281
17,ATTTTTTA,0.325
18,GATGACCC,-0.0821
19,CCGATGAG,-0.087
20,AAAATCGA,0.106
21,GTGACCTA,0.192
22,CAGTGACG,0.435
23,ATGCCGAA,0.0887
24,ACGGCGCT,0.251
